# From publication PMC5540273 (PLoS ONE, 2017)
# Tests used:
# Settings in all cases: concentration: 1 μM,replicates: in singlicate; n = 1
# [1] = tested on: FYN
# [2] = tested on: GAK
# [3] = tested on: T1, GCN2(Kin.Dom.2,S808G)
# T1 construct: gene EIF2AK4
# [4] = tested on: GRK1
# [5] = tested on: T2, GRK2
# T2 construct: gene ADRBK1
# [6] = tested on: T3, GRK3
# T3 construct: gene ADRBK2
# [7] = tested on: GRK4
# [8] = tested on: GRK7
# [9] = tested on: GSK3A
# [10] = tested on: GSK3B
# [11] = tested on: T4, HASPIN
# T4 construct: gene GSG2
# [12] = tested on: HCK
# [13] = tested on: HIPK1
# [14] = tested on: HIPK2
# [15] = tested on: HIPK3
# [16] = tested on: HIPK4
# [17] = tested on: HPK1
# [18] = tested on: HUNK
# [19] = tested on: ICK
# [20] = tested on: IGF1R
# 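Note: KINOMEscan kinase panel screen.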
Structure (SMILES),%Inh [1] [%],%Inh [2] [%],%Inh [3] [%],%Inh [4] [%],%Inh [5] [%],%Inh [6] [%],%Inh [7] [%],%Inh [8] [%],%Inh [9] [%],%Inh [10] [%],%Inh [11] [%],%Inh [12] [%],%Inh [13] [%],%Inh [14] [%],%Inh [15] [%],%Inh [16] [%],%Inh [17] [%],%Inh [18] [%],%Inh [19] [%],%Inh [20] [%]
Cc1cccc(-c2nc(Nc3ccncc3)c3sccc3n2)n1 [GW869641],0,13,5,0,17,11,15,42,0,40,44,25,21,13,37,13,16,20,32,8
COc1cccc(CNC(=O)NC2CCN(c3ccnc(Nc4cc(OC)c(OC)c(OC)c4)n3)C2)c1 (stereo not drawn) [GSK1379765],12,0,0,0,0,19,74,0,0,7,11,12,0,34,36,0,38,0,13,0
C[C@@H]1CCN(C(=O)N2CCCC2)C[C@@H]1N(C)c1ncnc2[nH]ccc12,59,0,1,17,25,36,17,8,2,26,30,0,25,0,22,2,0,0,13,0
CC(C)S(=O)(=O)N1CCN(Cc2ccc3c(c2)nc(NC(=O)c2ccsc2)n3C[C@H](O)c2ccccc2)CC1 [GW635815],73,0,10,35,0,8,7,10,2,0,17,37,34,20,1,0,39,0,0,29
CN1CCN(CCCNc2nccc(-c3c(-c4ccc(F)cc4)nn4cc(C(N)=O)ccc34)n2)CC1 [GW622475],9,87,5,0,0,0,9,0,33,33,0,8,5,0,27,0,13,6,12,0
O=C(Nc1n[nH]c2cc(-c3ccco3)ccc12)C1CC1 [SB-737447],0,5,25,23,0,0,68,3,96.2,66,0,5,39,50,31,6,3,0,66,0
